Source: PubChem BioAssay (several laboratories)
SUMO Mot1 rescue: inhibitors of SUMOylation pathway: yeast Mot1-301 growth rescue. S. cerevisiae Mot1-301 growth rescue, ATP luminescence, 38.5C; percent above DMSO median, 100 means doubled. growth rescue, % at 18.8 µM. 1% of 320,000 active. AID 2716;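 active = every valid replicate shows activation above 250% relative to neutral control wells; inactive = the rest, any valid replicate at or below 250%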;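 also: OY570 slx delta 5 strain wells were the positive control but not used for scaling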
AHR act: activators of human aryl hydrocarbon receptor; AHR-responsive luciferase reporter cells, luminescence; activation, % at 5 µM; 2.5% of 320,000 active; in the data active = activation above about 47%;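 also: 0% = vehicle wells and 100% = reference agonist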
Target sequence (P35869 whole entry, looked up): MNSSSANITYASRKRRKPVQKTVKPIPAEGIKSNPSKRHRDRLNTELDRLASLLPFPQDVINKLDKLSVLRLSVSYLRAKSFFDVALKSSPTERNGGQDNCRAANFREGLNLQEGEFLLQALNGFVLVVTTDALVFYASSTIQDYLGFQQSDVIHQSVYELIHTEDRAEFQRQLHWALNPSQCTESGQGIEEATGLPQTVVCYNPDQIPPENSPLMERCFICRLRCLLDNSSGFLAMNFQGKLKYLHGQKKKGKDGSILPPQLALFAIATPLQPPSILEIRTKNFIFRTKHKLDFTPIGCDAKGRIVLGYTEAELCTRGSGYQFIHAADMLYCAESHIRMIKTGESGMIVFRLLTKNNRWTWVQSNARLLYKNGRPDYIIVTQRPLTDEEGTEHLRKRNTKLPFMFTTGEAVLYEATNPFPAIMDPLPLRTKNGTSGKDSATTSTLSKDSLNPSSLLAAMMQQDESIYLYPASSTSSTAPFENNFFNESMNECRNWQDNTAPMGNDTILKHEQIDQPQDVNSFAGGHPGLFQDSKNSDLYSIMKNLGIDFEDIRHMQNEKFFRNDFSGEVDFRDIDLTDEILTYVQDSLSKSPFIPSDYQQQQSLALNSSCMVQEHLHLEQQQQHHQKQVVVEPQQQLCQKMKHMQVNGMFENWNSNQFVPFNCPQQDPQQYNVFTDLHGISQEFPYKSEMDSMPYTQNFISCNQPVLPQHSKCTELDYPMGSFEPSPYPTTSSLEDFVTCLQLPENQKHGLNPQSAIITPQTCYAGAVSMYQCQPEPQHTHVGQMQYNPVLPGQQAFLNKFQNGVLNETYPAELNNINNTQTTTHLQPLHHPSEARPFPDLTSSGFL
Bfl-1 A1 inh: inhibitors of the anti-apoptotic protein A1, read as caspase activation. MEF A1-2A-BIM cells, Caspase-Glo 3/7 luminescence, 3 h; percent of clofoctol response, vehicle zero. caspase activation, % (no concentration beside the values). 0.066% of 330,000 active;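 active = over half of replicate activation scores above 10%, or exactly half above 10 with the replicate mean above 10; inconclusive = replicate mean below 10 yet half the replicates above 10; inactive = over half of replicates below 10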
VLA-4 inh: inhibition in a human VLA-4 binding assay. inhibition, % (about 7 µM as worked out from the volumes in the protocol). 0.2% of 330,000 active. VLA-4 expressing cells, ligand binding flow cytometry; in the data active = inhibition above about 50%
Efflux pump mplx: inhibitors of Candida antifungal efflux pumps expressed in yeast. S. cerevisiae Candida pump triplex, Nile Red efflux. inhibition, % at 10 µM. 0.44% of 330,000 active. AID 485275;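 active = plate passing quality check with inhibition over a set limit, or well fluorescence over plate mean plus 4 SD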;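 also: Nile Red retained in pooled yeast measured as flow cytometry median fluorescence; 0% = buffer negative control and 100% = Enniatin B positive control; higher means more Nile Red kept so more efflux inhibition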
ALR H2O2 inh: blocks human ALR sulfhydryl oxidase activity; purified ALR, DTT oxidation, H2O2 HRP-luminol luminescence; inhibition, % (no concentration beside the values); 3.8% of 290,000 active;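 active = mean replicate inhibition above about 79%, with every replicate also reaching it, limit read from the data; inconclusive = only one of the two criteria met; inactive = mean below limit and not every replicate reaching it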
Numbers without * were called inactive; i = inactive; ? = inconclusive; nt = no result given. Compounds with a hit are over-represented: about 7.2% of the library has one in this group of screens.

SMILES | SUMO Mot1 rescue | AHR act | Bfl-1 A1 inh | VLA-4 inh | Efflux pump mplx | ALR H2O2 inh
COc1cccc(C(=O)NCCS(=O)(=O)N2CC(C)CC(C)C2)c1 (stereo not given) | -2.6 | 4.9 | -0.8 | 40.6 | -0.1 | 16.6
CCCC(=O)C1=C(N2CCCCC2)CC(C)(C)C(C(=O)OC)C1=O (stereo not given) | 5.8 | -0.2 | 0.0 | 11.2 | 0.0 | -5.1
CCCn1ccnc1SCC(=O)Nc1c(C)n(C)n(-c2ccccc2)c1=O | -10.0 | -0.8 | -0.2 | 9.1 | 0.0 | nt
O=C(NCc1ccccc1)C(c1ccco1)N(C(=O)c1ccccn1)c1ccc(F)cc1 (stereo not given) | -9.0 | 3.3 | 0.2 | 12.1 | -0.1 | 3.9
Cc1ccc2nc(-c3ccc(NC(=O)c4ccco4)cc3)[nH]c2c1 | -4.1 | -10.5 | -7.2 | -21.2 | 0.2 | 0.2
N#Cc1ccccc1COC(=O)CCC(=O)c1cccs1 | 25.6 | -2.4 | 0.6 | 9.3 | 0.0 | nt
O=C(NNC(=S)NCC1CCCO1)c1cccc(S(=O)(=O)N2CCOCC2)c1 (stereo not given) | 97.7 | -1.2 | 0.9 | 5.1 | -0.1 | 24.8
CC(C)C(C)NC(=O)COC(=O)/C=C/c1ccc(S(=O)(=O)N2CCc3ccccc32)cc1 (stereo not given) | -6.0 | 1.1 | 0.3 | 2.9 | 0.0 | -1.0
Cc1ccc(NC(=O)CSc2ccccc2NC(=O)c2ccccc2Cl)cc1Cl | -16.4 | 7.7 | -0.3 | 3.4 | -0.4 | 5.5
CC(=O)Nc1ccc(C(=O)NCC2CCCCC2)cc1 | 65.1 | 3.9 | 0.3 | 28.8 | 0.8 | -17.7
Cc1ccc(NC(=O)CCNS(=O)(=O)c2ccc(OC(F)(F)F)cc2)c(O)c1 | 25.8 | 0.3 | -0.5 | 22.4 | 0.3 | -11.7
COc1ccc(/C=C2/C(=O)N(c3ccccc3)N=C2C)cc1OC | 59.2 | nt | -0.2 | -3.0 | 0.1 | 36.8
N#Cc1cccc(S(=O)(=O)Nc2c(NC3CCCCC3)c3ccccc3oc2=O)c1 | nt | -3.5 | nt | -10.0 | 0.0 | 98.1*
COc1ccc(S(=O)(=O)Nc2nnc(Cc3ccc(OC)c(OC)c3)s2)cc1 | 27.7 | 0.3 | 0.1 | -0.4 | 0.0 | 98.0*
N=c1oc2ccccc2cc1-c1nc(-c2ccc(Cl)cc2)cs1 | 2.2 | 27.9 | 0.1 | -106.6 | -0.2 | -3.2
CCOc1ccc(Cn2c(=O)oc3ccccc32)cc1 | 126.4 | nt | 0.4 | 8.1 | 0.2 | 3.5
CCOC(=O)/C=C/[C@H]1CCc2cccc(C)c2O1 | 13.9 | 2.8 | 0.8 | 7.7 | -0.1 | 5.7
Cc1ccc2cc(CN(CC3CCCO3)C(=S)Nc3ccccc3)c(=O)[nH]c2c1C (stereo not given) | -17.5 | 51.2* | 0.1 | 4.6 | 0.0 | -9.9
CCCn1nc(C(=O)OCC(=O)Nc2ncc(Cl)c(C)c2Cl)c2ccccc2c1=O | i | 1.1 | 0.0 | -12.9 | -0.2 | -5.2
Cc1ccc(S(=O)(=O)N2CCN(C(=O)c3ccc(COc4ccccc4)o3)CC2)cc1 | 54.6 | -1.4 | -1.1 | 14.0 | 0.1 | -2.2
Cc1ccc(C(=O)N2CCOCC2)c(F)c1F | 0.0 | 5.0 | 2.4 | 8.5 | 0.1 | nt
Cc1csc(NC(=O)Cc2coc3cc(C)c(C(C)C)cc23)n1 | 11.4 | 2.3 | 0.2 | 9.4 | 0.0 | 88.7*
O=[N+]([O-])c1ccc([N+](=O)[O-])c(Nc2ccc(N3CCOCC3)cc2)c1 | 31.3 | 1.6 | 0.8 | -2.7 | -0.1 | 97.8*
O=C(Nc1cccc(NC(=O)c2nccc3ccccc23)c1)c1ccco1 | 0.4 | 101.7* | -0.6 | 16.1 | 0.2 | 0.4
Cc1cc(OCC(=O)Nc2cccnc2)c2c(C)c(C)c(=O)oc2c1 | 25.0 | 78.2* | -0.7 | 7.8 | -0.1 | -1.9
SMILES | SUMO Mot1 rescue | AHR act | Bfl-1 A1 inh | VLA-4 inh | Efflux pump mplx | ALR H2O2 inh
COC(=O)c1c(NC(=O)c2ccco2)sc(C(=O)N2CCCC2)c1C | -12.0 | 0.6 | 0.4 | -7.0 | 0.0 | -1.3
Cc1ccc(N2C(=O)C(Cl)=C(N3CCOCC3)C2=O)c(C)c1 | -7.4 | -0.6 | 0.2 | 2.8 | 0.0 | 44.8
COCCn1c(-c2cccc([N+](=O)[O-])c2)nc2c1c(=O)[nH]c(=O)n2Cc1ccccc1 | 9.7 | 3.1 | -0.3 | 1.7 | 0.1 | 98.7*
O=S(=O)(Nc1nc2ccccc2s1)c1cnc(Cl)c(Br)c1 | -15.4 | 17.7 | -0.5 | 11.6 | -0.1 | 0.3
Cc1cc(NC(=O)c2cccs2)n(-c2ccccc2)n1 | nt | -0.4 | -0.3 | 14.1 | 0.0 | 86.2*
CCc1nnc(SCC(=O)Nc2ccc3ccccc3c2)n1N | -4.7 | 9.6 | 1.2 | 8.9 | 0.0 | nt
Cc1cc(=O)[nH]c(SCC(=O)Nc2ccc(F)cc2)c1C#N | 10.9 | 3.0 | 0.4 | 1.1 | 0.1 | 91.3*
COc1ccc(-c2sc3ccc(OC)cc3c2-c2ccc(O)cc2)cc1 | 39.8 | 64.8* | 2.5 | 5.3 | 0.3 | nt
O=C(N1CCN(c2ccccc2)CC1)C12CC3CC(CC(C3)C1)C2 | 16.1 | -0.4 | 0.7 | 0.0 | -0.1 | 65.3
COc1ccc(/C=N/Nc2cn[nH]c(=O)c2Cl)cc1 | -10.1 | 5.1 | -6.0 | 12.2 | 0.1 | 16.4
CN(C)c1ccc(/C=C2\SC(=O)N(CCc3nnc(N)s3)C2=O)cc1 | -10.3 | -6.7 | 1.2 | -16.5 | 0.0 | 97.1*
COc1cc(C(=O)Nc2cccc(-c3cn4cccnc4n3)c2)cc(OC)c1OC | nt | 4.9 | 0.5 | -12.1 | -0.2 | -1.7
C=CCn1c(-c2cc(-c3ccccc3)sc2N)n[nH]c1=S | -1.0 | 9.2 | 0.1 | -9.5 | -0.2 | 92.9*
COc1cccc(/C=N/Nc2snc(SC)c2C#N)c1 | 0.2 | 48.7* | 0.2 | -9.3 | -0.2 | -4.2
CCN(CCNC(=O)C1CC(=O)N(CCc2ccccc2)C1)c1ccccc1 (stereo not given) | -6.6 | 4.4 | -0.1 | -5.4 | 0.2 | 99.4*
O=C(Nc1nnc(S(=O)(=O)N2CCOCC2)s1)c1ccccc1 | 64.6 | 7.2 | -0.9 | 1.8 | 0.3 | 98.6*
O=C(N/N=C/c1cccnc1)c1ccc(Cn2cc([N+](=O)[O-])cn2)o1 | 126.0 | 62.5* | 0.8 | 2.1 | -0.2 | -2.0
Fc1cccc(CSc2ccc(-c3ccc4c(c3)OCO4)nn2)c1 | 12.3 | 8.9 | -0.7 | 4.5 | -0.2 | -5.2
COC(=O)c1sccc1NC(=O)Nc1cccc(C)c1 | -11.4 | 43.1 | -8.9 | 4.0 | -0.1 | -0.6
COc1ccc(-c2sc3ccc(N4CCOCC4)cc3c2C#Cc2ccsc2)cc1 | -14.5 | 22.7 | 1.1 | -15.3 | 0.7 | 0.7
Nc1nc(N2CCN(c3ccc(F)cc3)CC2)n[nH]1 | -9.6 | 0.5 | 0.7 | -3.8 | -0.1 | 97.9*
Cn1c(-c2ccccc2Br)n[nH]c1=S | 14.0 | -1.0 | 1.3 | 12.3 | -0.1 | 95.6*
COc1cc(/C=N/NC(=S)NCCN2CCOCC2)cc(OC)c1O | -22.4 | 2.5 | 0.0 | 13.5 | 0.1 | 99.1*
CCc1cccc(Oc2nn[nH]n2)c1 | -1.9 | -0.5 | -1.4 | 6.9 | -0.2 | 98.1*
CC(C)CNc1c(N)c(=O)oc2ccccc12 | 1.3 | 7.7 | 0.5 | 1.4 | 0.1 | 99.0*
COc1cc(/C=N/NC(=O)CNC(=O)c2ccco2)ccc1O | 15.5 | 3.5 | -0.1 | -2.2 | -0.1 | 99.3*
CC(=O)NC(c1cc(Cl)c2ccccc2c1O)C(C)C (stereo not given) | 2.3 | 8.9 | -1.8 | 8.4 | 0.0 | 93.6*
